For 33 sequences, binding signal results are on record in article PMC12820563, “FoxP3 forms a head-to-head dimer in vivo and stabilizes its multimerization on adjacent microsatellites”.

Over roughly 16,000 sequences, “rpm ratio (pull-down/input)” has its median near 0.94; the highest 2% begin near 1.7. This excerpt belongs to a sample that is enriched for the highest values.

The target in the assay is T1, MBP-FoxP1dN (Mus musculus, UniProt P58462 326-579).
T1 sequence: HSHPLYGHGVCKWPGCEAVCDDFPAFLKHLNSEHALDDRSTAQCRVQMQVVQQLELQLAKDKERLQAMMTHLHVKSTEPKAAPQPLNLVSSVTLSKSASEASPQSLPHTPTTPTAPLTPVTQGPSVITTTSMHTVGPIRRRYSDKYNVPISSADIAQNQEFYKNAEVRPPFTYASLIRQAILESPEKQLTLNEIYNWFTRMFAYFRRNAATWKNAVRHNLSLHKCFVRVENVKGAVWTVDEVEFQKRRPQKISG
Nature of the assay: PD-seq (MBP pull-down with sequencing); 20 mM Tris-HCl pH 7.5, 100 mM NaCl, 1.5 mM MgCl2, 0.4 uM protein, 0.1 uM dsDNA library, 30 min, room temperature, amylose pull-down; high values mean tight binding. The following applies: protein: recombinant; tags: His6-MBP; chain copies: 2; dsDNA, one strand shown. In a few lines: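 His6-MBP-tagged mouse FoxP3 or FoxP1 fragment lacking the N-terminus, expressed in E. coli, was mixed at 0.4 µM with 0.1 µM Klenow-filled double-stranded degenerate DNA library. Incubation was 30 min at room temperature in Tris pH 7.5 buffer with NaCl and MgCl2. Complexes were caught on amylose resin and washed three times; DNA was released with proteinase K, PCR-barcoded and Illumina-sequenced. Binding is reads-per-million enrichment, pull-down over input, with replicates pooled.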
“GATGATTGTTCTCCCAGCTGATGAATTGTTTTCCTCGAGTAAACAAATTTTCCTAATCTTTCTGTTCAAGCGCCATCTAC”: the binding signal is 2.36 RPM ratio (pull-down/input).
For “GATGATTGTTCTCCCAGCTGATGAATTCATGTAATCGAGTAAACAAATTTTCCTAATCTTTCTGTTCAAGCGCCATCTAC” the value was 1.5 RPM ratio (pull-down/input); for “GATGATTGTTCTCCCAGCTGATGAATTCAAGATCTCGAGTAAACAAATTTTCCTAATCTTTCTGTTCAAGCGCCATCTAC”, 0.814 RPM ratio (pull-down/input); for “GATGATTGTTCTCCCAGCTGATGAATTCGGACCCTCGAGTAAACAAATTTTCCTAATCTTTCTGTTCAAGCGCCATCTAC”, 0.79 RPM ratio (pull-down/input).
For “GATGATTGTTCTCCCAGCTGATGAATTTTATGTGTCGAGTAAACAAATTTTCCTAATCTTTCTGTTCAAGCGCCATCTAC” the value was 1.13 RPM ratio (pull-down/input); for “GATGATTGTTCTCCCAGCTGATGAATTTTGTTGCTCGAGTAAACAAATTTTCCTAATCTTTCTGTTCAAGCGCCATCTAC”, 1.79 RPM ratio (pull-down/input); for “GATGATTGTTCTCCCAGCTGATGAATTTGATAGCTCGAGTAAACAAATTTTCCTAATCTTTCTGTTCAAGCGCCATCTAC”, 0.868 RPM ratio (pull-down/input).
For “GATGATTGTTCTCCCAGCTGATGAATTCTAATCCTCGAGTAAACAAATTTTCCTAATCTTTCTGTTCAAGCGCCATCTAC” the value was 0.781 RPM ratio (pull-down/input); for “GATGATTGTTCTCCCAGCTGATGAATTATTTCTGTCGAGTAAACAAATTTTCCTAATCTTTCTGTTCAAGCGCCATCTAC”, 1.11 RPM ratio (pull-down/input).
For the sequence “GATGATTGTTCTCCCAGCTGATGAATTGTTGTATTCGAGTAAACAAATTTTCCTAATCTTTCTGTTCAAGCGCCATCTAC”, the binding signal was 2.21 RPM ratio (pull-down/input).
Take “GATGATTGTTCTCCCAGCTGATGAATTACAAATGTCGAGTAAACAAATTTTCCTAATCTTTCTGTTCAAGCGCCATCTAC”: the binding signal was 1.44 RPM ratio (pull-down/input).
For “GATGATTGTTCTCCCAGCTGATGAATTAGTTCGTTCGAGTAAACAAATTTTCCTAATCTTTCTGTTCAAGCGCCATCTAC” the value was 0.937 RPM ratio (pull-down/input); for “GATGATTGTTCTCCCAGCTGATGAATTAATGTAATCGAGTAAACAAATTTTCCTAATCTTTCTGTTCAAGCGCCATCTAC”, 1.68 RPM ratio (pull-down/input); for “GATGATTGTTCTCCCAGCTGATGAATTGCATTTATCGAGTAAACAAATTTTCCTAATCTTTCTGTTCAAGCGCCATCTAC”, 1.77 RPM ratio (pull-down/input).
For “GATGATTGTTCTCCCAGCTGATGAATTAATGTTGTCGAGTAAACAAATTTTCCTAATCTTTCTGTTCAAGCGCCATCTAC” the value was 2.64 RPM ratio (pull-down/input); for “GATGATTGTTCTCCCAGCTGATGAATTCCTGTTATCGAGTAAACAAATTTTCCTAATCTTTCTGTTCAAGCGCCATCTAC”, 1.65 RPM ratio (pull-down/input).
For “GATGATTGTTCTCCCAGCTGATGAATTAAAAATATCGAGTAAACAAATTTTCCTAATCTTTCTGTTCAAGCGCCATCTAC” the value was 1.35 RPM ratio (pull-down/input); for “GATGATTGTTCTCCCAGCTGATGAATTGCTCTTCTCGAGTAAACAAATTTTCCTAATCTTTCTGTTCAAGCGCCATCTAC”, 0.889 RPM ratio (pull-down/input).
In the case of “GATGATTGTTCTCCCAGCTGATGAATTGACAACATCGAGTAAACAAATTTTCCTAATCTTTCTGTTCAAGCGCCATCTAC”, the binding signal is 2.29 RPM ratio (pull-down/input).
As to “GATGATTGTTCTCCCAGCTGATGAATTCTGAACATCGAGTAAACAAATTTTCCTAATCTTTCTGTTCAAGCGCCATCTAC”, the binding signal was 0.898 RPM ratio (pull-down/input).
With “GATGATTGTTCTCCCAGCTGATGAATTGCCCAGTTCGAGTAAACAAATTTTCCTAATCTTTCTGTTCAAGCGCCATCTAC” the figure was 0.931 RPM ratio (pull-down/input); with “GATGATTGTTCTCCCAGCTGATGAATTGAGGCTGTCGAGTAAACAAATTTTCCTAATCTTTCTGTTCAAGCGCCATCTAC”, 0.891 RPM ratio (pull-down/input); with “GATGATTGTTCTCCCAGCTGATGAATTTGGTGTGTCGAGTAAACAAATTTTCCTAATCTTTCTGTTCAAGCGCCATCTAC”, 1 RPM ratio (pull-down/input).
With “GATGATTGTTCTCCCAGCTGATGAATTTTATATATCGAGTAAACAAATTTTCCTAATCTTTCTGTTCAAGCGCCATCTAC” the figure was 1.11 RPM ratio (pull-down/input); with “GATGATTGTTCTCCCAGCTGATGAATTGGTGTGGTCGAGTAAACAAATTTTCCTAATCTTTCTGTTCAAGCGCCATCTAC”, 1.04 RPM ratio (pull-down/input).
Regarding “GATGATTGTTCTCCCAGCTGATGAATTTGCGGACTCGAGTAAACAAATTTTCCTAATCTTTCTGTTCAAGCGCCATCTAC”, the binding signal is 0.882 RPM ratio (pull-down/input).
With “GATGATTGTTCTCCCAGCTGATGAATTCAATAGATCGAGTAAACAAATTTTCCTAATCTTTCTGTTCAAGCGCCATCTAC” the figure was 0.887 RPM ratio (pull-down/input); with “GATGATTGTTCTCCCAGCTGATGAATTTTTTTAGTCGAGTAAACAAATTTTCCTAATCTTTCTGTTCAAGCGCCATCTAC”, 1.05 RPM ratio (pull-down/input).
With “GATGATTGTTCTCCCAGCTGATGAATTACAGTGTTCGAGTAAACAAATTTTCCTAATCTTTCTGTTCAAGCGCCATCTAC” the figure was 1.16 RPM ratio (pull-down/input); with “GATGATTGTTCTCCCAGCTGATGAATTGGTAGGCTCGAGTAAACAAATTTTCCTAATCTTTCTGTTCAAGCGCCATCTAC”, 0.819 RPM ratio (pull-down/input).
For “GATGATTGTTCTCCCAGCTGATGAATTATTTCTTTCGAGTAAACAAATTTTCCTAATCTTTCTGTTCAAGCGCCATCTAC” the value was 1.17 RPM ratio (pull-down/input); for “GATGATTGTTCTCCCAGCTGATGAATTCTTTTTGTCGAGTAAACAAATTTTCCTAATCTTTCTGTTCAAGCGCCATCTAC”, 0.964 RPM ratio (pull-down/input).
Consider “GATGATTGTTCTCCCAGCTGATGAATTTATTGTCTCGAGTAAACAAATTTTCCTAATCTTTCTGTTCAAGCGCCATCTAC”, for which the binding signal is 1.78 RPM ratio (pull-down/input).
